This is an account of results in PubChem BioAssay (Tox21).

Calls of active or inactive are those of the source. A call without a number means that no potency is given here. The call rests on the fitted dose curve; in most records, active means well fitted curve in the direction sought with a large enough effect in the repeat runs; inconclusive means weak or mixed curves; inactive means flat fitted curve, though single readings scatter.

The experiment in a line: qHTS assay to test for compound auto fluorescence at 460 nm (blue) in HEK293 cells (AID 720678). The following applies: blue autofluorescence 405/460 nm; series mostly up to 91.3 µM. The text has this: National Center for Advancing Translational Sciences [NCATS]
NIH Chemical Genomics Center [NCGC]
U.S. Environmental Protection Agency [EPA]
National Institutes of Environmental Health Sciences [NIEHS]
National Toxicology Program [NTP]
U.S. Food and Drug Administration [FDA]
Compound auto fluorescence often interferes with screening of the compound library against various biological targets and signaling pathways. Some of these compounds may have fluorophoric properties. Such properties may interfere with the assay outputs resulting in false positives and/or negatives. To decrease such complications and ensure the compound activities are relevant in terms of biological response, the Tox21 10K compound library was screened for auto fluorescence.
From the fluorophores used as reporter signals in our screening assays, the auto fluorescence equivalencies of compounds against three fluorophores have been evaluated: Triamterene, Fluorescein and Rose Bengal sodium for blue, green and red fluorescence, respectively. The fluorescence intensities were measured using Excitation/Emission wavelengths at 405/460nm, 485/535nm and 540/590nm for blue, green and red labels, respectively. This assay includes the blue fluorescence data.
Tox21 Assay Protocol Summary:
2,000 HEK293 cells in 5 uL of culture medium containing 10% dialyzed FBS per well were dispensed into black wall/clear bottom 1536-well plates using a Multidrop Combi Dispenser (Thermo Scientific). The assay plates were incubated for 4-5 hr at 37C to allow cell attachment to the well bottom, followed by the transfer of 23 nL compound or DMSO vehicle by a pintool work station (Kalypsys, San Diego, CA). After the assay plates were incubated overnight at 37C and 5% CO2, fluorescence intensities in the assay plates were measured by an Envision (PerkinElmer, Shelton, CT) plate reader using three labels for measuring blue, green and red fluorescence at […] 460, 535 and 590nm respectively.
(Quantitative high-throughput screening tests each substance at several concentrations.)
In the case of `COc1ccc(CO)cc1`, the Potency result was “inactive”. The result for `O=[N+]([O-])c1ccc(Cl)c([N+](=O)[O-])c1` reads “inactive”.

For the compound `C[C@]12CC[C@H]3[C@@H](CCC4=CC(=O)CC[C@@H]43)[C@@H]1CC[C@@H]2O`, the Potency result was “inactive”. The result for `CCOP(=O)(O)OCC` (tested in a mixture with another compound) reads “inactive”; that for `C=C(C)C#N`, “inactive”. With `Cc1ccc([N+](=O)[O-])cc1`, the Potency result was “inactive”.

`N#CC(c1ccccc1)c1ccccc1`: the Potency result was “inactive”. Consider `Oc1ccc(Cl)cc1Cc1ccccc1`, for which the Potency entry was “inactive”. The result for `C=CC(Cl)CCl` (stereo not given) reads “inactive”; that for `CCOP(=S)(OCC)OP(=S)(OCC)OCC`, “inactive”; that for `CNC(=O)CSP(=S)(OC)OC`, “inactive”. On to `Brc1ccc(Br)cc1`, for which the Potency entry is “inactive”.

For the compound `NN=C(N)N`, the Potency result was “inactive”. The result for `CCN(CC)C(=O)C(C)Oc1cccc2ccccc12` (stereo not given) reads “inactive”.

Consider `N#Cc1nn(-c2c(Cl)cc(C(F)(F)F)cc2Cl)c(N)c1S(=O)C(F)(F)F` (stereo not given), for which the Potency result was “inactive”. Take `C[N+](C)(C)CC(=O)O`: the Potency result is “inactive”. The entry for `CCCCCCCCCCCCCl` is “inactive”. The entry for `CC1CC(=O)O1` (stereo not given) is “inactive”. The result for `ClC(Cl)(Cl)Br` reads “inactive”; that for `CCC[CH2][Sn]([Cl])([CH2]CCC)[CH2]CCC`, “inactive”. `OC(c1ccc(Cl)cc1)(c1cncnc1)c1ccccc1Cl` (stereo not given): the Potency entry was “inactive”. The result for `Clc1cccc(C(Cl)(Cl)Cl)n1` reads “inactive”. The entry for `C[C@]12CCC(=O)C=C1CC[C@@H]1[C@@H]2CC[C@@]2(C)[C@H]1CC[C@]2(C)O` is “inactive”.

In the case of `CNC(=O)Oc1cccc2c1OC(C)(C)C2`, the Potency result was “inactive”. The result for `CC(C)=CC1C(C(=O)OCc2cccc(Oc3ccccc3)c2)C1(C)C` (stereo not given) reads “inactive”. The result for `S=c1[nH]c2ccccc2[nH]1` reads “inactive”. The result for `CCCCC(C#N)(Cn1cncn1)c1ccc(Cl)cc1` (stereo not given) reads “inactive”; that for `CCOP(=O)(OCC)OCC`, “inactive”; that for `Cc1ccc(N=CN(C)C=Nc2ccc(C)cc2C)c(C)c1`, “inactive”.

Consider `O=S(=O)(O)C(F)(F)C(F)(F)C(F)(F)C(F)(F)C(F)(F)C(F)(F)C(F)(F)C(F)(F)F`, for which the Potency entry is “inactive”.

As to `Cc1cc(Cl)ccc1N=CN(C)C`, the Potency entry was “inactive”. Take `CCCCCCCCCC(CC)c1ccc(S(=O)(=O)O)cc1` (stereo not given): the Potency result is “inactive”. Consider `N#Cc1cccnc1`, for which the Potency result was “inactive”. The entry for `CC(O)CN(CC(C)O)CC(C)O` (stereo not given) is “inactive”; for `O=P(OCCCl)(OCCCl)OCCCl` it is “inactive”. The result for `COP(=O)(NC(C)=O)SC` (stereo not given) reads “inactive”; that for `CCC/C=N/O`, “inactive”; that for `CC(C)COC(=O)c1ccccc1C(=O)OCC(C)C`, “inactive”.

In the case of `ClC(Cl)(Cl)c1ccccc1`, the Potency result was “inactive”. The result for `O=C1CCCO1` reads “inactive”.
